Experimental data reported in the supplement of paper PMC8728848.
This is one part of a sample in which the strongest signals are shown more often than they occur.

Assays:
Test in all cases: glycan array binding signal (z-score within array); higher = stronger binding
Conditions in all cases: glycan notation: IUPAC condensed, linker removed; mutation: R186S
[1] = target: Neu5Ac(a2-3)Gal(b1-3)[Neu5Ac(a2-3)Gal(b1-4)]GlcNAc
In short: (§1)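 Negative Z-scores can be read as non-binding. The Z-score is calculated within each array and then averaged across arrays of one protein sequence at different concentrations or buffers and across linkers. Arrays, 3228 in all, were curated from the Consortium for Functional Glycomics database and kept only where the protein sequence was available.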

[2] = target: Neu5Ac(a2-3)Gal(b1-4)[Fuc(a1-3)]GlcNAc(b1-3)GalNAc
In short: as §1

[3] = target: Neu5Ac(a2-3)GalNAc(b1-4)GlcNAc
In short: as §1

[4] = target: Neu5Ac(a2-6)Gal(b1-4)GlcNAc(b1-2)Man(a1-3)[Gal(b1-4)GlcNAc(b1-2)Man(a1-6)]Man(b1-4)GlcNAc(b1-4)GlcNAc
In short: as §1

[5] = target: Neu5Ac(a2-6)Gal(b1-4)GlcNAc(b1-2)Man(a1-3)[Neu5Ac(a2-6)Gal(b1-4)GlcNAc(b1-2)Man(a1-6)]Man(b1-4)GlcNAc(b1-4)GlcNAc
In short: as §1

[6] = target: Neu5Ac(a2-6)Gal(b1-4)GlcNAc(b1-3)Gal(b1-3)GlcNAc
In short: as §1

[7] = target: Neu5Ac(b2-6)Gal(b1-4)GlcNAc
In short: as §1

Neu5Ac(b2-6)GalNAc = target: Neu5Ac(b2-6)GalNAc
In short: as §1

[8] = target: Neu5Ac9Ac(a2-3)Gal(b1-3)GlcNAc
In short: as §1

B1: Gal 3 (Homo sapiens), P17931 (protein)
chain: MADNFSLHDALSGSGNPNPQGWPGAWGNQPAGAGGYPGASYPGAYPGQAPPGAYPGQAPPGAYHGAPGAYPGAPAPGVYPGPPSGPGAYPSSGQPSAPGAYPATGPYGAPAGPLIVPYNLPLPGGVVPRMLITILGTVKPNANILDFQRGNDVAFHFNPRFNENNRRVIVCNTKLDNNWGREESQSVFPFESGKPFKIQVLVEPDHFKVAVNDAHLLQYNHRVKKLNEISKLGISGDIDLTSASYTMI
[1]
  glycan array binding signal (z-score): -0.076
[2]
  glycan array binding signal (z-score): 0.182
[3]
  glycan array binding signal (z-score): -0.062
[4]
  glycan array binding signal (z-score): 0.028
[5]
  glycan array binding signal (z-score): -0.05
[6]
  glycan array binding signal (z-score): -0.061
[7]
  glycan array binding signal (z-score): -0.083
Neu5Ac(b2-6)GalNAc
  glycan array binding signal (z-score): -0.023
[8]
  glycan array binding signal (z-score): -0.069
